Structures can show the parent of a compound that is named as a salt.
test system: thyroid hormone receptor (endogenous TRα and TRβ); parameters: species or system GH3-TRE-Luc (rat pituitary); GH3-TRE-Luc luciferase reporter, antagonist mode against 1 nM T3, loss of signal, qHTS; details: read-out: Average AC50 (uM) GH3-TRE-Antag, antagonist mode, 1 nM T3, no GH3 cytotoxicity hit

Row | SMILES | AC50 [µM]
1 | CC(C)(C)NC(=O)[C@H]1CC[C@H]2[C@@H]3CC[C@H]4NC(=O)C=C[C@]4(C)[C@H]3CC[C@]12C [Finasteride] | > 20
2 | CC1(C)[C@H](C(=O)O[C@H](C#N)c2cccc(Oc3ccccc3)c2)[C@@H]1C=C(Cl)Cl [alpha-Cypermethrin] | > 90
3 | O=C(O)c1snc(Cl)c1Cl [3,4-Dichloro-5-isothiazolecarboxylic acid] | 51.4
4 | Cc1cccc(Nc2ccccc2C(=O)O)c1C [Mefenamic acid] | 27.4
5 | Nc1ccc(C(=O)OCCCOC(=O)c2ccc(N)cc2)cc1 [Propane-1,3-diyl bis(4-aminobenzoate)] | 59.8
6 | Cc1ccc(Cl)c(Nc2ccccc2C(=O)O)c1Cl [Meclofenamate sodium] | 30.6
7 | CCc1cccc(C)c1N(C(=O)CCl)C(C)COC (centres unmarked) [Metolachlor] | 77
8 | Cc1cccc(N(C)C(=S)Oc2ccc3ccccc3c2)c1 [Tolnaftate] | > 20
9 | CC1(C)[C@H](C(=O)O[C@H](C#N)c2cccc(Oc3ccccc3)c2)[C@@H]1C=C(Br)Br [Deltamethrin] | 76.3
10 | CCOC(=O)CS [Acetic acid,mercapto-,ethylester] | 73.6
11 | O=C(c1ccc(O)cc1)c1ccc(O)cc1O [2,4,4'-Trihydroxybenzophenone] | > 90
12 | C[C@](N)(Cc1ccc(O)c(O)c1)C(=O)O [Methyldopa sesquihydrate] | > 50
13 | Brc1cc(Oc2cc(Br)c(Br)c(Br)c2Br)c(Br)c(Br)c1Br [Octabromodiphenyl ether] | 10.5
14 | CSC1=N[C@@](C)(c2ccccc2)C(=O)N1Nc1ccccc1 [Fenamidone] | 6.3
15 | COc1ccc(N=[N+]([O-])c2ccc(OC)cc2)cc1 [4-Azoxyanisole] | 30.2
16 | CCc1c2c(nc3ccc(OC(=O)N4CCC(N5CCCCC5)CC4)cc13)-c1cc3c(c(=O)n1C2)COC(=O)[C@]3(O)CC [Irinotecan hydrochloride] | 19.1
17 | CCC(=O)O[C@]1(C(=O)CCl)[C@@H](C)C[C@H]2[C@@H]3C[C@H](F)C4=CC(=O)C=C[C@]4(C)[C@@]3(F)[C@@H](O)C[C@@]21C [Halobetasol propionate] | 42.4
18 | CCCCC(CC)COC(=O)c1ccc(N(C)C)cc1 (centres unmarked) [2-Ethylhexyl 4-(dimethylamino)benzoate] | 47.2
19 | CCCCCCCCCCCCCCC[C@H](O)[C@@H](N)CO [Safingol] | 27.1
20 | c1ccc(-c2cccc(-c3ccccc3)c2)cc1 [1,1':3',1''-Terphenyl] | 50.3
21 | CC(C)(C)c1ccc(OC(=O)c2ccccc2O)cc1 [4-tert-Butylphenyl salicylate] | > 90
22 | C[C@@H]1C[C@H]2[C@@H]3C[C@H](F)C4=CC(=O)C(Cl)=C[C@]4(C)[C@@]3(F)[C@@H](O)C[C@]2(C)[C@@]1(O)C(=O)CO [Halometasone hydrate] | 33.2
23 | Clc1ccc(C2(Cn3cncn3)CC(Br)CO2)c(Cl)c1 (centres unmarked) [Bromuconazole] | 72.5
